Experiment [1] in a line: qHTS assay to identify small molecule agonists of the TGF-beta/Smad signaling pathway - cell viability counter screen (AID 1346829). Note: top concentration of the series differs between compounds; nearly all actives have a fitted effect of over 45% in size. Summed up: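 Compound-treated SBE-bla HEK 293T cells (5 hr, 37 C) were assessed for viability with CellTiter-Glo in parallel with the reporter read.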
Experiment [2] addresses Thyrotropin-releasing hormone receptor (Homo sapiens) (UniProt P34981). The experiment is described as follows: qHTS assay to identify small molecule antagonists of the thyrotropin-releasing hormone receptor (TRHR) signaling pathway (AID 1346877; active = well fitted inhibition curve with a large enough effect in the repeat runs, not every such curve was filed as active; note: series mostly up to about 51 µM). Summed up: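 Overnight-plated (18 h, 37 °C) HEK293 cells expressing TRHR were dye-loaded 2 h, treated with compound, then stimulated with TRH at 1 nM final. Fluorescence intensity was captured every second for 3 min.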
(In general: In qHTS, concentration-response curves come from the screen itself.)

Experiment [3] is described as follows: Human pregnane X receptor (PXR) small molecule agonists, qHTS cell viability counter screen (AID 1346977). Note: nearly all actives have a fitted effect of over 50% in size. Summed up: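 PXR-Luc HepG2 cells (2,000/well, 5% charcoal-stripped FBS) preincubated 5 hr, then exposed to compounds 24 hr at 37 C. Viability read in the same wells by CellTiter-Fluor fluorescence, reagent added at 23 hr, 1 hr incubation.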
Experiment [4] can be described thus: Caspase-3/7 induction in HepG2 cells by small molecules, qHTS assay (AID 1346978). Note: nearly all actives have a fitted effect of over 15% in size. Summed up: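 Wild-type HepG2 cells, 2,000/well, settled 5 hr at 37 C and 5% CO2, then compound-treated for 17 hr; caspase-3/7 activity read by luminescent Caspase-Glo 3/7 after 30 min at room temperature.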
The nature of experiment [5]: Caspase-3/7 induction in CHO-K1 cells by small molecules, qHTS cell viability counter screen (AID 1346979). Note: nearly all actives have a fitted effect of over 35% in size. Summed up:
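Wild-type CHO-K1 cells (1,500/well) treated with compound after 5 h plating; after 16 h at 37C, viability read as CellTiter-Fluor fluorescence following 1 h reagent incubation, in the same wells as the caspase read.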

A short description of experiment [6]: Caspase-3/7 induction in CHO-K1 cells by small molecules, qHTS assay (AID 1346980). Note: nearly all actives have a fitted effect of over 15% in size. The essentials: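 Wild-type CHO-K1 cells exposed to compounds for 17hr at 37 C, 5% CO2. Caspase-3/7 activity then measured by Caspase-Glo 3/7 luminescence after 30min at room temperature.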
Experiment [7] is described as follows: Caspase-3/7 induction in HepG2 cells by small molecules, qHTS cell viability counter screen (AID 1346981). Note: series mostly up to about 92 µM; nearly all actives have a fitted effect of over 30% in size. Summed up: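 Treatment of HepG2 cells with DMSO-delivered compounds ran 16 hr at 37 C following a 5-hr pre-incubation of 2,000 cells/well. CellTiter-Fluor fluorescence, read after 1 hr, served as the viability measure in a qHTS format.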
Experiment [8] has as its target Nuclear receptor subfamily 1 group I member 2 (Homo sapiens) (UniProt O75469). Kind of experiment: Human pregnane X receptor (PXR) small molecule agonists, qHTS assay (AID 1346982). Note: nearly all actives have a fitted effect of over 35% in size. Note: potency is the fitted concentration of half-maximal effect. The essentials: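 Stable HepG2 line reporting PXR-mediated CYP3A4 expression via luciferase. Treatment: 24 hr with compounds in DMSO at 37 C. Detection: ONE-Glo luminescence.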
The target of experiment [9] is Cytochrome P450 2D6 (Homo sapiens) (UniProt P10635). The experiment is described as follows: Cytochrome P450 Family 2 Subfamily D Member 6 (CYP2D6) small molecule antagonists: luciferase reporter qHTS assay (AID 1671196). Note: series mostly up to about 120 µM; nearly all actives have a fitted effect of over 50% in size. The essentials:
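Chemicals tested for interference with CYP2D6 activity; proluciferin substrate, NADPH regeneration, 1 h at room temperature, luminescent detection.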
On the technique in general: A reporter such as luciferase makes a cellular process visible.

Experiment [10] has as its target Cytochrome P450 2C9 (Homo sapiens) (UniProt P11712). Kind of experiment: Cytochrome P450 Family 2 Subfamily C Member 9 (CYP2C9) small molecule antagonists: luciferase reporter qHTS assay (AID 1671198). Note: nearly all actives have a fitted effect of over 50% in size. Note: potency is the fitted concentration of half-maximal effect. Summed up: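 P450-Glo proluciferin substrate with CYP2C9 enzyme; 10 min RT preincubation, then NADPH regeneration 1 h at 37C; luciferin detection reagent 20 min RT, luminescence in relative luminescence units.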

Experiment [11] has as its target Cytochrome P450 1A2 (Homo sapiens) (UniProt P05177). The experiment is described as follows: Cytochrome P450 Family 1 Subfamily A Member 2 (CYP1A2) small molecule antagonists: luciferase reporter qHTS assay (AID 1671199). Note: nearly all actives have a fitted effect of over 50% in size. Note: potency is the fitted concentration of half-maximal effect. The essentials:
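Read-out is luminescence from luciferin detection reagent (20 min) proportional to CYP1A2 activity; compounds in DMSO preincubated 10 min with enzyme and proluciferin substrate, then NADPH regeneration solution, 1 h, room temperature.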

In experiment [12] the target is Voltage-gated inwardly rectifying potassium channel KCNH2 (Homo sapiens) (UniProt Q12809). Kind of experiment: Human Ether-a-go-go-Related Gene (hERG) channel small molecule antagonists: fluorescence cell-based qHTS assay (AID 1671200). Summed up:
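hERG-U2OS cells plated overnight at 37 C, loaded with FluxOR II dye 1 h at RT in dark; after 10 min, thallium stimulus added. Fluorescence (480/540 nm) read kinetically for 2 min at 1 s intervals.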
For orientation: The hERG channel carries a current that helps repolarise heart muscle cells.

Experiment [13] deals with Cytochrome P450 3A4 (Homo sapiens) (UniProt P08684). The experiment is described as follows: Cytochrome P450 Family 3 Subfamily A Member 4 (CYP3A4) small molecule antagonists: luciferase reporter qHTS assay (AID 1671201). Note: nearly all actives have a fitted effect of over 50% in size. Note: potency is the fitted concentration of half-maximal effect. Summed up: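 P450-Glo CYP3A4 luminescent assay: compounds preincubated 10 min at room temperature with enzyme and proluciferin substrate, NADPH regeneration added, 1 h room-temperature reaction, stopped with luciferin detection reagent; luminescence read after 20 min. Ketoconazole positive control.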

The nature of experiment [14]: qHTS assay to identify small molecule agonists of the TGF-beta/Smad signaling pathway (AID 1346859; active = well fitted activation curve with a large enough effect in the signal ratio in the repeat runs, not every such curve was filed as active; the % refers to the signal ratio; note: series mostly up to about 77 µM). Summed up: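 SBE-bla HEK293T cells plated overnight, then compound exposure for 5 h at 37 C. Beta-lactamase reporter read with LiveBLAzer B/G FRET substrate after 2 h at room temperature, fluorescence at 405 nm excitation, 460/530 nm emission.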
The target of experiment [15] is Cytochrome P450 2C19 (Homo sapiens) (UniProt P33261). The experiment is described as follows: Cytochrome P450 Family 2 Subfamily C Member 19 (CYP2C19) small molecule antagonists: luciferase reporter qHTS assay (AID 1671197). Note: nearly all actives have a fitted effect of over 65% in size. Note: potency is the fitted concentration of half-maximal effect. Summed up:
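P450-Glo CYP2C19 screening system; proluciferin substrate; DMSO compound stocks; 10 min RT preincubation; NADPH regeneration, 1 h at 37C; luciferin detection reagent, 20 min RT; luminescence as RLU.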

The target of experiment [16] is Nuclear receptor subfamily 1 group I member 2 (Rattus norvegicus) (UniProt Q9R1A7). The experiment is described as follows: Rat pregnane X receptor (rPXR) activation by small molecules, qHTS assay (AID 1346983). Note: nearly all actives have a fitted effect of over 20% in size. The following applies: rPXR luciferase reporter cells, One-Glo luminescence, 24 h; active compounds read high. Summed up:
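Cell-based rPXR activation assay: rPXR cells, 2,000 per well, rested 5hr at 37 C, then exposed to compounds in DMSO for 24 hr at 37 C. Luciferase activity read by One-Glo luminescence after 30 min at room temperature.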

Experiment [17] concerns the target Nuclear receptor subfamily 1 group I member 2 (Homo sapiens) (UniProt O75469). Kind of experiment: Human pregnane X receptor (PXR) activation by small molecules, qHTS assay (AID 1346985). Note: nearly all actives have a fitted effect of over 40% in size. Summed up: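 DPX-2 cells (HepG2 co-transfected with a PXR response element and a CYP3A4-promoter luciferase construct) were seeded at 2,000 per well, rested 5 hr at 37C, then exposed to DMSO-dissolved compounds for 24 hr. Activation was read as luciferase luminescence.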

Experiment [18] has the same target. The experiment is described as follows: CYP3A4 induction through human pregnane X receptor (PXR) by small molecules, qHTS assay (AID 1346984). Note: nearly all actives have a fitted effect of over 40% in size. Summed up: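 After 24 h at 37C with compound, DPX-2 cells (HepG2, co-transfected PXR response element and CYP3A4 promoter-luciferase) got 3uM final P450-Glo Luciferin-IPA for 3 h; One-Glo luminescence followed.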

Molecules are shown by their SMILES. Values without a mark were called inactive. Records with an inconclusive call do not appear. Calls of active or inactive are those of the source. Unless noted, calls come from the whole dose curve; as a rule, active = well fitted curve in the direction sought with a large enough effect in the repeat runs; inconclusive = weak or mixed curves; inactive = no such curve, though single readings can be large; an effect the other way counts as inactive or inconclusive.
% is set by controls: 0 for no effect and ±100 for the full control effect.

Sequence of Cytochrome P450 1A2 (Homo sapiens) (P05177 whole entry, looked up): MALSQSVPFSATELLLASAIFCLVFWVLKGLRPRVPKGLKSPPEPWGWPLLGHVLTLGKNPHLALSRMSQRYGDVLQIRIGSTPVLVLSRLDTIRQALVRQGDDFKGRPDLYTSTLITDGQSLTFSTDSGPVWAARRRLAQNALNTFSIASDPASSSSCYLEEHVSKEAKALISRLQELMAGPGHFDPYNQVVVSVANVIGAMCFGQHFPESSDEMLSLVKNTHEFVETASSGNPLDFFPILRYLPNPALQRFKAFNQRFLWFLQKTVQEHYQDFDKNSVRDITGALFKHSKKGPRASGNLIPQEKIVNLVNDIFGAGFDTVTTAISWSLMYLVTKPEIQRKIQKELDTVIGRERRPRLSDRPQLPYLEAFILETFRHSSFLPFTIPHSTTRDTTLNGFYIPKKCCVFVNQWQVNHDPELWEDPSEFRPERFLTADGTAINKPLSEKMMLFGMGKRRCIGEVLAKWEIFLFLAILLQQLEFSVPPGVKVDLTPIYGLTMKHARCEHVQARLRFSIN
Sequence of Nuclear receptor subfamily 1 group I member 2 (Rattus norvegicus) (Q9R1A7 whole entry, looked up): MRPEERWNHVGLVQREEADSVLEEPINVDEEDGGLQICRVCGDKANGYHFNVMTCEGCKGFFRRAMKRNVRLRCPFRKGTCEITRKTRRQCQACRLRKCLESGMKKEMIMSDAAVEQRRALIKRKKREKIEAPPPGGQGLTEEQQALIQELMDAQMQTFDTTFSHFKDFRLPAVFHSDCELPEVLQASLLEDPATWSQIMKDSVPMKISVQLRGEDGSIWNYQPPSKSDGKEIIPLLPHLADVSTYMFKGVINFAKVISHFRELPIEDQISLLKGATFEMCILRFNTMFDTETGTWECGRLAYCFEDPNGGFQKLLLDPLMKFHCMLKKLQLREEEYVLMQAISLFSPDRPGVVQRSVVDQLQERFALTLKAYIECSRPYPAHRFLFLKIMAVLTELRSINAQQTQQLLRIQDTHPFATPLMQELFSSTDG
Sequence of Voltage-gated inwardly rectifying potassium channel KCNH2 (Homo sapiens) (Q12809 whole entry, looked up): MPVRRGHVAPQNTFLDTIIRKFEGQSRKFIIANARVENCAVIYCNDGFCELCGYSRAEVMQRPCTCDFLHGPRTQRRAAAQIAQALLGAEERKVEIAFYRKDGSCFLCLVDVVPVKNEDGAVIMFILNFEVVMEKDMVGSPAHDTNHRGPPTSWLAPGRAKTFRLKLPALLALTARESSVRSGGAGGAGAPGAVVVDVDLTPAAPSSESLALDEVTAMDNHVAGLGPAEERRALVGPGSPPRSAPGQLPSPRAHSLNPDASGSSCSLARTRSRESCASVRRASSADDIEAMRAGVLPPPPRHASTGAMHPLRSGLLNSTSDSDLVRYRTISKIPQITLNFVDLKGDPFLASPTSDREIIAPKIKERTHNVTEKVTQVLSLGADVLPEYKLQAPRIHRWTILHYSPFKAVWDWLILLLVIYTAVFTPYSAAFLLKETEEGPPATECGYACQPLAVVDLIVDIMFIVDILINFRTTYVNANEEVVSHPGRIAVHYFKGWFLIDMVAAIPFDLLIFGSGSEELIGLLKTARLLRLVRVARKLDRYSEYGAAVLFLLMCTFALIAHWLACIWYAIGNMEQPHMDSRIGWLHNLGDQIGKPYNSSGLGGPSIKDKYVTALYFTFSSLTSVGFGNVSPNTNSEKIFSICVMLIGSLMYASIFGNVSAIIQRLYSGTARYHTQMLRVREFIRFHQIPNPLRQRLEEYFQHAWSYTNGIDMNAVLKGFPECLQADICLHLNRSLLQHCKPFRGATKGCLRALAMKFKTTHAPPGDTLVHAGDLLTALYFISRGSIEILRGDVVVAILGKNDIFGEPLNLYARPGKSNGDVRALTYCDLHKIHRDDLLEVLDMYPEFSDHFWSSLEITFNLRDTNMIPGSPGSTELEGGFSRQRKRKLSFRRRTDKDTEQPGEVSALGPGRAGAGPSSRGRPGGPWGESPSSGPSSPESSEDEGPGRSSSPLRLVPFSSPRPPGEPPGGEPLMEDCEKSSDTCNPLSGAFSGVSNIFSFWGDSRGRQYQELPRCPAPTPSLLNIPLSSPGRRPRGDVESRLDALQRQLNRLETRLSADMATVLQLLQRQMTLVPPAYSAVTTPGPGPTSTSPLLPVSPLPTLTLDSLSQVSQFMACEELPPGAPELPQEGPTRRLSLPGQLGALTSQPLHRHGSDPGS
Sequence of Cytochrome P450 2C9 (Homo sapiens) (P11712 whole entry, looked up): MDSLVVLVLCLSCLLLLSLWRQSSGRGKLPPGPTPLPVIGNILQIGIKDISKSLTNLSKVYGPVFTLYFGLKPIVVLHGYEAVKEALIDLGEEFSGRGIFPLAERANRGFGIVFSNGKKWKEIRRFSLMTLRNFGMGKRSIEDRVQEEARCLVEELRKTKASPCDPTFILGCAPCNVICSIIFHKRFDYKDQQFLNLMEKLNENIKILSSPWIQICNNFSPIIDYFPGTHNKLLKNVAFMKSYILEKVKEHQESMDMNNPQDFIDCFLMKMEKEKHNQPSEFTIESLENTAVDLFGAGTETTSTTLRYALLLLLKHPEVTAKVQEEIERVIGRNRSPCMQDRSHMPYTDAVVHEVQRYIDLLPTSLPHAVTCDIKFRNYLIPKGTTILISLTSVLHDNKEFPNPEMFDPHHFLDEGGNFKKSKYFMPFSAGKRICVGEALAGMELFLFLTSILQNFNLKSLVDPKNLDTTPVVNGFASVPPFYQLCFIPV
Sequence of Cytochrome P450 2C19 (Homo sapiens) (P33261 whole entry, looked up): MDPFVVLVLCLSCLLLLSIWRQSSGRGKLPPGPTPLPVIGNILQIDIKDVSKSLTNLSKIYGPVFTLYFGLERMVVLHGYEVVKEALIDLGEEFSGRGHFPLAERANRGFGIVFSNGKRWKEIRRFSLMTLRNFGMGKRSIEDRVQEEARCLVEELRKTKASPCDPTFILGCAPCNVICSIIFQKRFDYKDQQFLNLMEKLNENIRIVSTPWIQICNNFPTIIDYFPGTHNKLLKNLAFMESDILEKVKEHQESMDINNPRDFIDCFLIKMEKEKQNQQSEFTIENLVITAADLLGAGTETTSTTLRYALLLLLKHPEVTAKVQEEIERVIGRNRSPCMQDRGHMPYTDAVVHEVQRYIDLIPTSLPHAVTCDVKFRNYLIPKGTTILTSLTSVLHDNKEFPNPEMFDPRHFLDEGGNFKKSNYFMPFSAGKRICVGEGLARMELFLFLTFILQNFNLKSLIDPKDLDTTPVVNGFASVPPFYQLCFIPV
Sequence of Cytochrome P450 3A4 (Homo sapiens) (P08684 whole entry, looked up): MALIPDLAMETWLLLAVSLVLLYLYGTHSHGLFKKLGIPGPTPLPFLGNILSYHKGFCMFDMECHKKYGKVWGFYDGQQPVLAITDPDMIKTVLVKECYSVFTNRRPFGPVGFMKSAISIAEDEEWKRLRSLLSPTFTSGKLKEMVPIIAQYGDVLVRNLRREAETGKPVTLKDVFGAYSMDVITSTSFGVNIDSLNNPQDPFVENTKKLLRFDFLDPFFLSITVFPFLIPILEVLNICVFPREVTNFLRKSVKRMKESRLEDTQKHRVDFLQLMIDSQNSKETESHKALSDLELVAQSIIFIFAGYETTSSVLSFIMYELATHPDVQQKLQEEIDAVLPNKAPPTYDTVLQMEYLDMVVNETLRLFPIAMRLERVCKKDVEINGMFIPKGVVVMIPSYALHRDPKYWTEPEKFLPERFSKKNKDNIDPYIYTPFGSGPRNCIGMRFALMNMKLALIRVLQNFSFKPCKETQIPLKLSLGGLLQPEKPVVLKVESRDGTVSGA
Sequence of Cytochrome P450 2D6 (Homo sapiens) (P10635 whole entry, looked up): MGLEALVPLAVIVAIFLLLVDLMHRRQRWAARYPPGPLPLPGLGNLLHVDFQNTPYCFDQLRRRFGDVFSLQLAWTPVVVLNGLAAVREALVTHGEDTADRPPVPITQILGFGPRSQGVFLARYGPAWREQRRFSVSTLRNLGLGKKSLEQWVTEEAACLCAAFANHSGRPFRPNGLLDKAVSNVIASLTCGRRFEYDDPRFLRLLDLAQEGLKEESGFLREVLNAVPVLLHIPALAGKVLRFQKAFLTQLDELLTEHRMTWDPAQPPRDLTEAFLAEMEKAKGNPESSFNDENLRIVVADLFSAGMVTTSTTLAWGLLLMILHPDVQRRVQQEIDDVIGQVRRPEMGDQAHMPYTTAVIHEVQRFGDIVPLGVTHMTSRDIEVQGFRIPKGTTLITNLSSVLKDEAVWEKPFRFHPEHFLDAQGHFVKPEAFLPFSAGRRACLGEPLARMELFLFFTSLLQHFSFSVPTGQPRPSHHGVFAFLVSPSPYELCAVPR
Sequence of Nuclear receptor subfamily 1 group I member 2 (Homo sapiens) (O75469 whole entry, looked up): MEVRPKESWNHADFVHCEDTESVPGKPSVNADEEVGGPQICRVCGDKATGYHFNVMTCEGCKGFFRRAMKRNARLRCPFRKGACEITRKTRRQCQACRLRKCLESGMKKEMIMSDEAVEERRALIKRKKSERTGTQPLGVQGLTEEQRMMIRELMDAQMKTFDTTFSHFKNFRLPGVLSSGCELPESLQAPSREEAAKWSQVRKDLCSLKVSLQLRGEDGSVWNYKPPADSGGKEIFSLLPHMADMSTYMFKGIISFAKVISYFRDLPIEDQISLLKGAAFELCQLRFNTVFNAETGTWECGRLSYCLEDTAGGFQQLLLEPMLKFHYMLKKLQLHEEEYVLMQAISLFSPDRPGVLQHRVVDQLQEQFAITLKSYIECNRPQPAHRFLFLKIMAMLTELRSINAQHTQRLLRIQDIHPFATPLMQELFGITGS
Sequence of Thyrotropin-releasing hormone receptor (Homo sapiens) (P34981 whole entry, looked up): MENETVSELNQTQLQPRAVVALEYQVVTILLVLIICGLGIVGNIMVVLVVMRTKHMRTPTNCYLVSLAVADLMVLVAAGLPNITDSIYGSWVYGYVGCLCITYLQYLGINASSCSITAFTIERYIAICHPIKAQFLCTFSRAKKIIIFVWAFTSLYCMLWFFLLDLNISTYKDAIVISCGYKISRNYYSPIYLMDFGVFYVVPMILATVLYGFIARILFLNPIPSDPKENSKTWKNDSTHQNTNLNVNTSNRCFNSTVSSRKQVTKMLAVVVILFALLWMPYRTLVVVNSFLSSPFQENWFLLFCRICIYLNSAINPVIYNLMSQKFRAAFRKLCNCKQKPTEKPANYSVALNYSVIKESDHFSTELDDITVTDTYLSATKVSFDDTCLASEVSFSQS

Regarding `O=C1OCCO1`, the molecule was called inactive in [1], in experiment [2], in experiment [3], in experiment [4], in experiment [6] and in experiment [7]. For the same molecule, the Potency result in experiment [5], in experiment [8], in experiment [9], in experiment [10], in experiment [12] and in experiment [13] was “inactive” each time. In addition, in experiment [11], the Potency is 42.2 µM (active).
Take `CC1=C(C(=O)O)N2C(=O)[C@@H](NC(=O)[C@H](N)C3=CCC=CC3)[C@H]2SC1`: the outcome in experiment [1], in experiment [14], in experiment [3], in experiment [4], in experiment [6] and in experiment [7] was inactive. In addition, the Potency entry in experiment [5], in [8], in experiment [10], in experiment [11], in experiment [12] and in [13] was “inactive” in each case.
For `C=C(C)c1cccc(C(C)(C)N=C=O)c1`, the call in [1], in experiment [14], in experiment [3], in experiment [4], in [6] and in [7] was inactive. In addition, the Potency entry in experiment [5] and in [12] was “inactive” each time. The Potency in [8] is 4.33 µM (active); in experiment [15], 17.8 µM (active); in experiment [10] it was 15.9 µM (active); in [13] it was 2.83 µM (active).
Regarding `CC(C)C1OCCN1CCOC(=O)NCCCCCCNC(=O)OCCN1CCOC1C(C)C` (configuration not stated), the molecule was called inactive in [14], in experiment [3], in experiment [4] and in experiment [7]. Moreover, the Potency result in experiment [5], in [10], in experiment [11] and in experiment [12] was “inactive” each time. The Potency is 34.4 µM (active) in experiment [8], 35.6 µM (active) in experiment [15] and 10 µM (active) in experiment [13].
With `CC1=C(C(=O)O)N2C(=O)[C@@H](NC(=O)[C@H](N)c3ccccc3)[C@H]2SC1`, the call in experiment [1], in experiment [14], in [3] and in experiment [7] was inactive. Further, the Potency entry in [8] and in [17] was “inactive” in each case. In addition, the max activation in [16] is -2.36%.
Regarding `CC(N)CCCC(C)(C)O` (configuration not stated), the call in [14], in experiment [3], in experiment [4], in experiment [6] and in experiment [7] was inactive. Moreover, the Potency result in [5], in experiment [15], in experiment [10] and in experiment [11] was “inactive” in each case. The max activation in experiment [16] was -1.43%.
Regarding `CCNC(=O)NCc1cccc(Cl)c1`, the molecule was called inactive in [1], in experiment [14], in experiment [3], in [4], in experiment [6] and in experiment [7]. Moreover, the Potency result in experiment [8], in experiment [18], in experiment [17], in experiment [9], in [15] and in experiment [10] was “inactive” throughout. Also, the Potency result in experiment [11] and in [12] was “inactive” each time. Besides, in [16], the max activation was -1.55%.
For `CCCC(=O)Nc1ccc(OCC(O)CNC(C)C)c(C(C)=O)c1` (configuration not stated), the result in experiment [1], in experiment [14], in experiment [4], in experiment [6] and in experiment [7] was inactive. The Potency result in experiment [8], in experiment [18], in experiment [17], in [12] and in [13] was “inactive” throughout. In experiment [16], the max activation is -1.06%.
Consider `Cc1ccnc(N)c1`, for which the molecule was called inactive in experiment [1], in [14], in experiment [3], in experiment [4] and in experiment [6]. The Potency result in experiment [8], in experiment [9], in experiment [10], in [11], in experiment [12] and in experiment [13] was “inactive” throughout.

For the origin of these results see PubChem BioAssay (Tox21).
